This is part of a sample that, as a whole, favours compounds with a hit. Of some 83,000 tested, about 20% had one in any assay.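 Activity criterion: percent growth below 10, measured after cells in 96-well plates were exposed to a single compound concentration for 48 hours.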 Calls of active or inactive are those of the source.

For the assay, the system named is MCF7 breast. The experiment in a line: NCI-60 one-dose screen, 48 h (100 = growth as untreated, 0 = no growth, -100 = all killed). As to conditions: 10 µM unless noted. As for the experimental part: Growth inhibition of the MCF7 human tumor cell line is measured as a screen for anti-cancer activity. Cells are grown in 96 well plates and exposed to the test compound for 48 hours. Compounds are tested at a single concentration, which is 10^-5 M for most compounds. The reported endpoint is percent growth (GI% or GIPRCNT), where numbers from 0 - 100% represent growth inhibition, and numbers from -100% - 0 represent cell death. For example, a value of 40 represents 60% growth inhibition. A value of 0 means no net growth occurred over the course of the experiment. A value of -40 indicates 40% of cells at the beginning of the experiment died by the end of the experiment. A value of -100 means all cells are dead at the end of the experiment.
NCI-60 Human Tumor Cell Lines Screen was performed using the standard one-dose NCI protocol, which is described in more detail at https://dtp.cancer.gov/discovery_development/nci-60/default.htm.
Compounds with GIPRCNT values below 10 were considered active. Activity score was based on GIPRCNT using the following formula: […]
Score is 0 for GIPRCNT values of 100 or above, 50 for GIPRCNT values of 0, and 100 for GIPRCNT values of -100.
`NCCCOc1cc2ccccc2cc1C(=O)Nc1ccc(Cl)cc1OC(=O)c1cc2ccccc2cc1OCCCN`: the growth is -78.9% (active).

For `COc1ccc2cn3c4ccc(O)cc4[nH]c(=O)c3c2c1`, the growth is -5.85% (active).

As to `Nc1ccc(N=Nc2ccccc2)c2cc(S(=O)(=O)O)ccc12`, the growth is 86.5% (inactive).

With `Cc1ccc(OCCn2ccc(=O)n(CCOc3ccc(Cl)cc3C(=O)c3cc(C)cc(C)c3)c2=O)cc1`, the growth was 22.4% (inactive).

Take `COC(c1ccccc1)C(Br)C(=O)c1ccccc1` (stereo not given): the growth is 98.5% (inactive).

Take `CC(=O)c1nn(-c2ccc(C)cc2)cc1C(=O)c1cc2c(ccc3ccccc32)oc1=O`: the growth was 87.5% (inactive).

Take `CCOC(=O)C1CCCN1C(=O)C1(NC(C)=O)CCCC1` (stereo not given): the growth is 99.3% (inactive).

`CC(CCN1CCN(CCC(C)CC(C)(C)C)C1CC(C)CC(C)(C)C)CC(C)(C)C` (stereo not given): the growth is 95.7% (inactive).

With `O=C(O)c1occ(Cl)c1Cl`, the growth was 111% (inactive).

Regarding `Nc1nc2c(c3cnccc13)C(c1cccc(Br)c1)Cc1cnccc1-2` (stereo not given), the growth is 11.5% (inactive).

On to `CN(CCC#N)c1ccc(/C=C(\C#N)c2cccc(C(F)(F)F)c2)cc1`, for which the growth was 34.2% (inactive).

On to `Oc1ccccc1\C=N/N=C/C=C/c1ccccc1`, for which the growth is 81.4% (inactive).

With `COc1cc(-c2nn(-c3ccc(NC(=O)Nc4cc(C(F)(F)F)cc(C(F)(F)F)c4)cc3)cc2-c2ccncc2)ccc1Cl`, the growth was -4.41% (active).

In the case of `CC([C@H]1CCC2C3CCC4C[C@@H](N)CC[C@]4(C)C3CC[C@@]21C)N(C)C` (stereo not given in full), the growth was 48.7% (inactive).

With `COC(=O)c1ccc(C(=Nc2ccc(N(C)C(=O)CN3CCN(C)CC3)cc2)c2c(O)[nH]c3ccc(C(=O)OC)cc23)cc1`, the growth was 23.5% (inactive).

In the case of `COc1cc(/C=C/C(=O)/C=C(/C=C/c2ccc(OC(C)=O)c(OC)c2)OB(F)F)ccc1OC(C)=O`, the growth is 21.5% (inactive).

Consider `O=C(/C=C1\C(=O)N(Cc2ccccc2)c2ccccc21)c1ccc(OCCN2CCCCC2)cc1`, for which the growth was 3.98% (active).

Regarding `C=CCSc1nnc(COc2ccc3c(C)c(Cc4ccccc4)c(=O)oc3c2C)o1`, the growth is 95.7% (inactive).

Take `CCCCCN1CCN(C(CC(=O)c2ccccc2)C(=O)c2ccccc2)CC1` (stereo not given): the growth was 89.6% (inactive).

Take `CCC1(CC)C(OC)NC(Br)=C(C#N)C1(C#N)C(N)=O` (stereo not given): the growth is 110% (inactive).

For the molecule `COc1nc(OC)nc(-c2cc(C(=O)c3ccc(Br)cc3)n3cc(C)cc(C)c23)n1`, the growth is 70.5% (inactive).

Regarding `CCCCCCCCCCCCCCCCNC(=S)N/N=C/c1ccc(O)cc1O`, the growth is 79.1% (inactive).

In the case of `CC(=O)/C(=C\c1c(-c2ccccc2)[nH]c2ccccc12)S(=O)(=O)c1ccccc1`, the growth was 10.1% (inactive).

On to `CCC(C)(C)c1ccc(OCCCCCCN2CCN(c3ccc(C)c(Cl)c3)CC2)cc1`, for which the growth was 88.4% (inactive).

In the case of `N#Cc1c2ncccc2c2nnc3cc(Cl)c(Cl)cc3n12`, the growth is 38.9% (inactive).

`O=C(N/N=C/c1cc(Cl)ccc1O)C(=O)N/N=C/c1cc(Cl)ccc1O`: the growth was 61.3% (inactive).

On to `N#Cc1c2cccnc2c2nnc3cc(Cl)c(Cl)cc3n12`, for which the growth was 1.41% (active).

Take `N=C(N)N=Nc1ccc(NN=C(N)N)c2ccccc12`: the growth was 97.4% (inactive).

With `CSc1nc(N)n2nccc2n1`, the growth is 96% (inactive).

In the case of `COC(=O)/C=C1/CCCCC1(C)C(=O)OC` (stereo not given), the growth was 106% (inactive).

On to `c1ccc2[nH]c(-c3ccc(OCCCCCOc4ccc(-c5nc6ccccc6[nH]5)cc4)cc3)nc2c1`, for which the growth is -39.3% (active).

In the case of `CCC(C)C1NC(=O)C(CC(C)C)NC(=O)C(C)NC(=O)C(C(C)C)NC(=O)C(CCCCN)NC(=O)C(CC(C)C)NC(=O)C(C(C)C)NC(=O)[C@H](C)NC(=O)C(C(C)CC)NC(=O)C(CCCN=C(N)N)NC(=O)C(CCCCN)NC(=O)C(CCCN=C(N)N)NC(=O)C(CCCCN)NC(=O)C([C@H](C)CC)NC(=O)C(CCCCN)NC1=O` (stereo not given in full), the growth is 20.5% (inactive).

Regarding `O=C(O)c1ccc(Br)nc1`, the growth was 93.8% (inactive).

Turning to `CC(=O)Nc1nc(C)c(C(=O)NN)s1`, the growth was 99.1% (inactive).

As for `COCn1c(C(=O)OC)cc2oc(/C=C3/SC(=S)N(N)C3=O)cc21`, the growth is 97% (inactive).

With `N=C(N)c1ccc(-c2ccc(-c3ccc(Cl)cc3)s2)s1`, the growth is -66% (active).

Regarding `Cc1c(Cc2ccccc2)c(=O)oc2c(C)c(OCC(=O)n3nc(C#N)cc3N)ccc12`, the growth was 89.7% (inactive).

As for `COc1cc(N2C(=O)C=CC2=O)ccc1N1C(=O)C=CC1=O`, the growth was 98.8% (inactive).

Consider `CCC(C)C1NC(=O)C(CCCCN)NC(=O)C(CCCCN)NC(=O)C(CC(C)C)NC(=O)C(CCCCN)NC(=O)C(C(C)CC)NC(=O)C(C(C)C)NC(=O)C(C(C)CC)NC(=O)C(CCCCN)NC(=O)C(CCCCN)NC(=O)C(C)NC(=O)C(CCCCN)NC(=O)C(CC(C)C)NC1=O` (stereo not given), for which the growth was 22.5% (inactive).

As for `O=C1Nc2ccccc2/C1=C/c1cn(CC(O)Cn2cc(/C=C3\C(=O)Nc4ccccc43)c3ccccc32)c2ccccc12` (stereo not given), the growth is -67.5% (active).

The values are drawn from PubChem BioAssay (NCI).
